TLR9-MyD88 inh: inhibitors of TLR9-MyD88 association in cells, primary screen, cell-based, CHO, BLA complementation, fluorescence; inhibition, % at 4.98 µM; CCF4 FRET ratio; AID 504734, 2011; 340,000 compounds, 0.21% hits; Toll-like receptor 9 (Homo sapiens) + Myeloid differentiation primary response protein …;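 active = inhibition above the mean over all tested compounds plus 3 SD, cut at about 21% in these data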
GRK2 inh: compounds blocking aptamer binding on GRK2 – biochemical, human GRK2, bead flow cytometry, HTS, primary screen; FAM-aptamer displacement from GRK2; inhibition of aptamer binding, % at 10 µM; 330,000 compounds, 0.59% hits; AID 488847, 2010;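 active = inhibition of aptamer binding above 40%, roughly 3 SD of noise, on plates passing a quality check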;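 also: median bead fluorescence of bound FAM aptamer so fluorescent compounds give negative values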
TMEM16A inh: TMEM16A chloride channel inhibitors, primary screen, cell-based, HTS. 310,000 compounds, 1.2% hits. Anoctamin-1 (Mus musculus), Q8BHY3. normalized B-score (activity score, 25-100; higher = stronger inhibition) at 10 µM. HEK293 TMEM16A/YFP iodide influx fluorescence, ionomycin;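 active = ratio plate-corrected score three or more library SD toward inhibition, starting fluorescence score within five deviations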;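 also: score derived from kinetic fluorescence span divided by baseline fluorescence per well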
Target sequence (Q8BHY3 whole entry, looked up): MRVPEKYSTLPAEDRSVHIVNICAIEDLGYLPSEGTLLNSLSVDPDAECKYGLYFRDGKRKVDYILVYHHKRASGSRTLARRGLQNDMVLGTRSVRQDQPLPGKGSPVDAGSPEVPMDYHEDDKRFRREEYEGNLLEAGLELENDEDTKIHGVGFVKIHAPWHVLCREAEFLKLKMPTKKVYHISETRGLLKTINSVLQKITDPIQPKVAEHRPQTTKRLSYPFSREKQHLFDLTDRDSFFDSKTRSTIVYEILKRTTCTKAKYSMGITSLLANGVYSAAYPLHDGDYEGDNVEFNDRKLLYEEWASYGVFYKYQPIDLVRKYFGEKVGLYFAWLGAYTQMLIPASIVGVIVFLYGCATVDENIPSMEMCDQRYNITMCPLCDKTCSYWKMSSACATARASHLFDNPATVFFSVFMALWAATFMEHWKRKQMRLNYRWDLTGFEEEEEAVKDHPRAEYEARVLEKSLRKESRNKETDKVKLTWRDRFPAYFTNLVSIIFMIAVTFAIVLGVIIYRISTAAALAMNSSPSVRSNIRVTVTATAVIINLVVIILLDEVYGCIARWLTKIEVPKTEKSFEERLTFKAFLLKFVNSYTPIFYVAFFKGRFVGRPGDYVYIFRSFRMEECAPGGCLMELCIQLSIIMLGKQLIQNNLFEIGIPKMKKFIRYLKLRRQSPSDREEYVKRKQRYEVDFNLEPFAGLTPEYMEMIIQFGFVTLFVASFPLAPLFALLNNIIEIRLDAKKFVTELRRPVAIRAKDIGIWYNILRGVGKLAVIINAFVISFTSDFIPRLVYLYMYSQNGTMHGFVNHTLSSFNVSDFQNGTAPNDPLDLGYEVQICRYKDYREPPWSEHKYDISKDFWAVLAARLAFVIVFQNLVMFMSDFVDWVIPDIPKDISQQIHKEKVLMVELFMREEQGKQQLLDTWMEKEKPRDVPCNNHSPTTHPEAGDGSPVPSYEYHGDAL
TMEM16A act: TMEM16A chloride channel activators or potentiators, primary screen, cell-based, HTS. HEK293 TMEM16A/YFP-H148Q/I152L, iodide quench fluorescence; hits give low values. Anoctamin-1 (Mus musculus), Q8BHY3. 340,000 compounds, 0.3% hits. B-score at 10 µM;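 active = fluorescence-ratio B-score plate-corrected deviation score at least 3 library SD below zero, with starting fluorescence score within 5 deviations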;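 also: channel opened by trigger with iodide after compound preincubation; score built on the fluorescence ratio of max minus min over baseline; more negative score means more quench and so TMEM16A activation or potentiation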
TLR4-MyD88 BLA: inhibitors of TLR4-MyD88 association in cells, primary screen, cell-based, HeLa CL3-4, BLA complementation, FRET ratio; 200,000 compounds, 0.18% hits; Toll-like receptor 4 (Homo sapiens) + Myeloid differentiation primary response protein …; HeLa CL3-4 TLR4/MyD88 BLA complementation; inhibition, % at 8.4 µM; AID 861, 2007; in the data active = inhibition above about 25%
NOD2-RIPK2 inh: NOD2-RIPK2 binding disruptors in cells, primary screen, fluorescence, CHO cells, BLA complementation. inhibition, % at 4.98 µM. 360,000 compounds, 0.38% hits. AID 624267, 2012. CCF4 ratio; in the data active = inhibition above about 21%
TMEM16A reconf: TMEM16A chloride channel inhibitors, confirmation, cell-based, re-confirmation; shares compounds with TMEM16A inh; HEK293 TMEM16A/YFP-H148Q, iodide quench fluorescence; ionomycin added to raise cell calcium; inhibition, % at 10 µM; 2,300 compounds, 39% hits; AID 652189, 2013;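 active = mean duplicate percent inhibition, scaled so buffer wells are 0 and the reference blocker 100, over three buffer SD above buffer mean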
TMEM16A Ca cntr: calcium mobilization in TMEM16A/YFP HEK293 cells, confirmation, counter-screen for TMEM16A inhibitor project. shares compounds with TMEM16A inh. Fluo4 calcium mobilization. calcium response (% of ionomycin), % at 10 µM. 2,300 compounds, 2% hits. AID 652231, 2013;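 active = duplicate-averaged calcium signal over 20% of the ionomycin maximum, relative to buffer baseline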;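 also: each well's signal is peak minus trough fluorescence divided by its pre-addition baseline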
YFP-HEK293 quench: iodide YFP quench changes in parental YFP-HEK293, counter-screen for TMEM16A inhibitor project, cell-based; shares compounds with TMEM16A inh; ionomycin; YFP ratio F(max-min)/F0 at 10 µM; 2,300 tested, under 10 active; AID 652233, 2013;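 active = yellow fluorescent protein signal ratio exceeding the buffer control mean by over 5 SD of those controls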;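 also: ratio is mean of duplicate wells from kinetic YFP trace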
ClC-1 inh: ClC-1 chloride channel inhibition, selectivity assay for TMEM16A inhibitor project, cell-based, voltage-dependent ClC-1; shares compounds with TMEM16A inh; CHO ClC-1-YFP, iodide influx fluorescence quench; iodide control reads 0, buffer control 100; ratio percent, % at 10 µM; 2,300 tested, under 10 active; AID 652236, 2013;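 active = duplicate-mean ratio percent above the mean of iodide-only control wells, which defines zero, plus 5 of their SD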;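 also: higher percent means stronger block of ClC-1 iodide influx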
Each line names hits and unclear results; the compound was inactive in the other large screens (follow-up assays come after a bar, where shown). This is a sample that favours compounds with a hit; in the whole collection about 2.2% have one here.

N#Cc1nc(COc2ccccc2F)oc1NCCCn1ccnc1	TMEM16A inh 100 (no result: TMEM16A act) | TMEM16A reconf inactive | TMEM16A Ca cntr inactive | YFP-HEK293 quench inactive | ClC-1 inh inactive
CN(c1ccccc1)C(c1ccc(F)cc1)c1nnnn1C1CCCC1 (centres undefined)	none | TMEM16A reconf inactive | TMEM16A Ca cntr inactive | YFP-HEK293 quench inactive | ClC-1 inh inactive
CCOc1ccc(S(=O)(=O)Nc2cccc(C(=O)N(C)Cc3cccc(OC)c3OC)c2)cc1	none (no result: TLR4-MyD88 BLA)
Cc1csc(NC(=O)CCCSc2nc3ccccc3s2)n1	TMEM16A inh 100 | TMEM16A reconf inactive | TMEM16A Ca cntr 32% | YFP-HEK293 quench inactive | ClC-1 inh inactive
CCN1CCc2c(sc(N)c2C(N)=O)C1	none | TMEM16A reconf 27% | TMEM16A Ca cntr inactive | YFP-HEK293 quench inactive | ClC-1 inh inactive
CCOC(=O)N1CCN(Cc2nc(N)nc(Nc3ccc(Oc4ccccc4)cc3)n2)CC1	TMEM16A inh 25 | TMEM16A reconf 17% | TMEM16A Ca cntr inactive | YFP-HEK293 quench inactive | ClC-1 inh inactive
Fc1ccc(CSc2nc3ccccc3[nH]2)c2ccccc12	TMEM16A inh 100 | TMEM16A reconf 32.5% | TMEM16A Ca cntr inactive | YFP-HEK293 quench inactive | ClC-1 inh inactive
COCC(C)n1c(C)cc(C(=O)COC(=O)c2oc3ccccc3c2C)c1C (centres undefined)	TMEM16A inh 100 | TMEM16A reconf 26.5% | TMEM16A Ca cntr inactive | YFP-HEK293 quench inactive | ClC-1 inh inactive
S=C(NCC1CCCCC1)Nc1ccc(Oc2ccccc2)cc1	TMEM16A inh 100 | TMEM16A reconf 20.0% | TMEM16A Ca cntr inactive | YFP-HEK293 quench inactive | ClC-1 inh inactive
CC(C)C[C@@H](CN1CCCC1CN1C(=S)NC[C@@H]1Cc1ccc(O)cc1)N1C[C@H](Cc2ccc(O)cc2)N(CCc2ccccc2)C1=S (some centres undefined)	none (no result: GRK2 inh, TMEM16A inh, TMEM16A act, TLR4-MyD88 BLA)
COc1ccc(C(=O)C2CCCN(S(=O)(=O)c3ccc(C(C)=O)cc3)C2)c(C)c1 (centres undefined)	TMEM16A inh 25 (no result: TLR4-MyD88 BLA) | TMEM16A reconf 30.0% | TMEM16A Ca cntr inactive | YFP-HEK293 quench inactive | ClC-1 inh inactive
O=C(CCNC(=O)c1ccc(Br)cc1)NCC1COc2ccccc2O1 (centres undefined)	none (no result: TLR4-MyD88 BLA)
CC(C)(C)OC(=O)N1CCN(c2ccc(CNC(=O)c3ccc(Cl)cc3)cc2)CC1	TMEM16A inh 100 | TMEM16A reconf 22% | TMEM16A Ca cntr inactive | YFP-HEK293 quench inactive | ClC-1 inh inactive
Cc1ccc(C(=O)CC(=O)COc2ccc(Cl)cc2C)cc1	none
COc1cccc(-c2nc3sc4c(c3c(=O)[nH]2)CCCCC4)c1	none
Cc1ccccc1C1C(C#N)=C2N=C(N)c3c(sc4c3CCCCC4)N2C2=C1C(=O)CC(C)(C)C2 (centres undefined)	none | TMEM16A reconf inactive | TMEM16A Ca cntr inactive | YFP-HEK293 quench inactive | ClC-1 inh inactive
O=C(c1ccc(COc2ccccc2Cl)o1)N1CCN(Cc2ccc3c(c2)OCO3)CC1	none
CC(C)NS(=O)(=O)c1ccc(Br)c(C(=O)OC(C)C(=O)NC2CCCCC2C)c1 (centres undefined)	none (no result: TLR4-MyD88 BLA)
Cc1cc(C)c(C#N)c(SCc2cn3ccccc3n2)n1	none
COc1c(C(CC(C)C)OC(C)=O)ccc2c1C(=O)OCc1cc(C)cc(O)c1O2 (centres undefined)	TMEM16A inh 100 (no result: TLR4-MyD88 BLA) | TMEM16A reconf 24% | TMEM16A Ca cntr inactive | YFP-HEK293 quench inactive | ClC-1 inh inactive
CSc1ccccc1NC(=O)Nc1ccccc1	TMEM16A inh 100 | TMEM16A reconf inactive | TMEM16A Ca cntr inactive | YFP-HEK293 quench inactive | ClC-1 inh inactive
COc1cc(/C=C/C(=O)c2ccc3c(c2)OCCO3)cc(Br)c1OCC(=O)N(C)C	none (no result: TLR4-MyD88 BLA) | TMEM16A reconf inactive | TMEM16A Ca cntr inactive | YFP-HEK293 quench inactive | ClC-1 inh inactive
Nc1nc(-c2ccccc2)c(-c2ccccc2)n1N	none (no result: TLR4-MyD88 BLA) | TMEM16A reconf inactive | TMEM16A Ca cntr inactive | YFP-HEK293 quench inactive | ClC-1 inh inactive
C=C(C)C1Cc2c(C)nn(-c3cccc4ccccc34)c2C1 (centres undefined)	TMEM16A inh 25 | TMEM16A reconf 46% | TMEM16A Ca cntr inactive | YFP-HEK293 quench inactive | ClC-1 inh inactive
Cc1ccccc1C(=O)Oc1cccc(Nc2ncnc3ccccc23)c1	TMEM16A inh 25 | TMEM16A reconf 29.5% | TMEM16A Ca cntr inactive | YFP-HEK293 quench inactive | ClC-1 inh inactive
Cc1ccc(F)c(S(=O)(=O)NC(=O)C2(C)CCN2C(=O)Cc2ccc(-c3ccccc3)cc2)c1 (centres undefined)	none (no result: TLR9-MyD88 inh, GRK2 inh, TMEM16A inh, TMEM16A act, TLR4-MyD88 BLA)
CCCCc1c(Cc2cccc(F)c2)ncn1CCc1ccccc1OC	none (no result: TLR9-MyD88 inh, GRK2 inh, TMEM16A inh, TMEM16A act, TLR4-MyD88 BLA)
O=C(Nc1ccc(S(=O)(=O)N2CCOCC2)cc1)C1CCCCC1	TMEM16A inh 25 | TMEM16A reconf inactive | TMEM16A Ca cntr inactive | YFP-HEK293 quench inactive | ClC-1 inh inactive
COc1ccc(N(CC(=O)NCCSCc2ccc(C)cc2)S(=O)(=O)c2ccccc2)cc1	TMEM16A inh 25 (no result: TLR4-MyD88 BLA) | TMEM16A reconf inactive | TMEM16A Ca cntr inactive | YFP-HEK293 quench inactive | ClC-1 inh inactive
COc1ccc2c(c1)nc(-c1cccc(Br)c1)c(=O)n2C(c1ccccn1)c1nc2ccccc2[nH]1 (centres undefined)	none (no result: TLR9-MyD88 inh, GRK2 inh, TMEM16A inh, TMEM16A act, TLR4-MyD88 BLA)
CCS(=O)(=O)Nc1cccc(C2=NN(S(=O)(=O)c3ccc(C)cc3)C(c3cccs3)C2)c1 (centres undefined)	none
CCN(CC)S(=O)(=O)c1ccc(NC(=O)c2ccc(CN3CCOCC3)cc2)cc1	TMEM16A inh 100 | TMEM16A reconf 30% | TMEM16A Ca cntr inactive | YFP-HEK293 quench inactive | ClC-1 inh inactive
Cc1cccc(OCCSc2nc3ccccc3n2CCC(=O)O)c1	none (no result: TLR4-MyD88 BLA)
CC1(c2nnnn2-c2ccc3c(c2)OCCO3)CCC(=O)N1CCCn1ccnc1 (centres undefined)	none (no result: TLR9-MyD88 inh, GRK2 inh, TMEM16A inh, TMEM16A act, TLR4-MyD88 BLA)
